Bioassay records deposited in PubChem by National Center for Advancing Translational Sciences (NCATS).
CtBP-E1A inh – blocks the CtBP interaction with E1A; AlphaScreen GST-E1A/His-CtBP binding, 1536-well; stronger effect = lower value; activity change, % (test concentration not listed); 340,000 compounds, 0.49% hits; in the data active = activity change below about -65%; inconclusive = mostly about -30% to -63%
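Homogeneous bead-based format: GST-tagged E1A captured on glutathione donor beads, His-tagged CtBP on nickel acceptor beads; compounds precede bead addition by 2 h at 37 °C.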
Six1-Eya2 blk – blocks human Six1 binding to Eya2; Q15475+O00167; AlphaScreen GST-Six1/His-Eya2 binding, biochemical; stronger effect = lower value; activity change, % (no concentration beside the values); 360,000 compounds, 0.56% hits; in the data active = activity change below about -65%; inconclusive = mostly about -30% to -63%
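AlphaScreen with GST-Six1 and His-Eya2 (5X mix: 250 nM and 500 nM), glutathione donor and nickel acceptor beads; buffer 50 mM Tris pH 8.0, 300 mM NaCl, 1 mM TCEP; 1 h at 37 C in the dark.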
RORg inh – blocks mouse ROR gamma transcriptional activity; Drosophila S2 Gal4-RORgamma UAS-luciferase reporter, 20 h; Potency, µM (highest dose often 53.6 µM), for inactives: at the highest dose activity change, negative = inhibition, actives largely listed as inhibitors; 310,000 compounds, 5.4% hits; AID 2551; also: potency is read from the fitted curve at half-maximal effect; nearly all actives have a fitted effect of over 60% in size
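Drosophila Schneider cells stably carrying a metallothionein-driven Gal4 DBD–ROR gamma fusion and a UAS-Photinus luciferase reporter were exposed to compound for 1 hr, then induced with copper sulfate (700 uM final) for 20 hr at ambient temperature before luminescence reading.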
VP16 counter – inhibits Gal4-VP16 luciferase reporter, ROR gamma counter-screen; Potency, µM (highest dose often 53.6 µM), inactives show at the highest dose activity, negative = inhibition, actives largely listed as inhibitors; 310,000 compounds, 3.5% hits; AID 2546; Drosophila S2 Gal4-VP16 UAS-luciferase, luminescence, 20 h;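 also: Gal4-VP16 expression switched on by copper sulfate through the metallothionein promoter; potency is read from the fitted curve at half-maximal effect; nearly all actives have a fitted effect of over 50% in size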
PKM2 act – activators of human pyruvate kinase M2; 260,000 compounds, 0.34% hits; Potency, µM (doses to about 57.5 µM), for the others: at the top dose activation, actives largely listed as activators; purified PKM2, Kinase-Glo ATP luminescence, activation; response scale: 0% is enzyme alone, no compound; P14618; also: potency is read from the fitted curve at half-maximal effect; nearly all actives have a fitted effect of over 55% in size
Target sequence (P14618 whole entry, looked up): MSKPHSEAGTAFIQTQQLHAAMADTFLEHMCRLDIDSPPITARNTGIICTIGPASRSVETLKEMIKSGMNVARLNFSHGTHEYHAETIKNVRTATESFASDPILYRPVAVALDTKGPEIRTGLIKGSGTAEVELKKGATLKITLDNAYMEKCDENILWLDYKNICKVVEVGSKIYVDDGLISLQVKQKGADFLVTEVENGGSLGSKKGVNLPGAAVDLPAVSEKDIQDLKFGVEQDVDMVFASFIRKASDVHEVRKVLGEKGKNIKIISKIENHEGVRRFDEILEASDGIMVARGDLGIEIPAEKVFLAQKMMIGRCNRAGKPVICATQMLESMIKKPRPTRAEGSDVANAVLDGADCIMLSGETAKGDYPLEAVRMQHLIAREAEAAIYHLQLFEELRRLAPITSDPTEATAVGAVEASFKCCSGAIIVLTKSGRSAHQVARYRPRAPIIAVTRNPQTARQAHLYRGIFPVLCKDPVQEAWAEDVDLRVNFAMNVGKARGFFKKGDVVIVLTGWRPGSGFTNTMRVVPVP
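Kinase-Glo luminescence reports ATP generated from ADP (0.1 mM) and PEP (0.5 mM) by purified hPK-M2 after 1 h at room temperature, pH 7.2 imidazole buffer; intermediate enzyme activity allows detecting inhibitors and activators.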
An asterisk follows results filed as active; ? = inconclusive; · = no result given; [ ] = another dose, or the depositor's remark. Sampled rows, rich in hits. Any-hit rate of the full collection: about 5.6%. Unless noted, calls follow the shape of the dose curve; as a rule, active = well fitted curve in the direction sought with a large enough effect; inconclusive = small, poorly fitted or top-dose-only effect, or another doubt; inactive = no such curve, though single readings can be large; an effect the other way counts as inactive or inconclusive. % is scaled to controls: 0 for no effect and ±100 for the full control effect.

SMILES	CtBP-E1A inh	Six1-Eya2 blk	RORg inh	VP16 counter	PKM2 act
CCOC(=O)c1ccc(N2C(=O)C(CC(N)=O)N(CCc3ccc(OC)c(OC)c3)C2=S)cc1 (stereo unspecified)	8	14	-42%	?	18%
Cc1ncsc1C(=O)Nc1nc2c(s1)CCCC2	5	2	-9%	-9%	-47%
O=C(N/N=C/c1ccc2c(c1)OCO2)C1COc2ccccc2O1 (stereo unspecified)	-4	-7	20%	7%	-2%
O=C(c1ccco1)N1CCN(c2ncnc3c2[nH]c2ccc(Cl)cc23)CC1	·	·	3%	14µM*	-8%
CON/C=N/C(=S)Nc1ncc(C(F)(F)F)cc1Cl	8	-1	0.56µM*	?	5%
CCN1C(=NCc2cc(OC)c(OC)c(OC)c2)N[C@@H](c2cccc(F)c2)C(C(=O)OC)=C1C	·	·	17%	-16%	4%
O=C(N/N=C/c1ccccn1)c1cc(-c2ccncc2)nc2ccccc12	-73*	-72*	8.9µM*	?	-9%
Cc1cc(C(=O)N/N=C/c2cc(N=Nc3ccccc3)ccc2O)n[nH]1	-1	-90*	10µM*	11µM*	-17%
NC(=S)N=Nc1c(O)n(Cc2ccc(F)cc2)c2ccccc12	3	-5	1.3µM*	1.3µM*	-2%
COc1ccc2cc(C(=O)N/N=C/c3sc4ccccc4c3O)ccc2c1	?	?	3.5µM*	?	1%
CCC(=O)Nc1nnc(SCC(=O)Nc2cccc(Cl)c2)s1	0	3	-15%	-2%	16%
COc1cc2c(cc1OC)CN(CCC(=O)c1ccc(Br)cc1)CC2	-5	-2	11µM*	?	·
O=C(Nc1cccnc1)c1cc(-c2cc(Cl)ccc2O)n[nH]1	·	-14	18%	12%	4%
O=C(/C=C/c1cccs1)NC(=S)NNC(=O)c1ccccc1O	-94*	-76*	?	2%	-3%
Brc1ccc(-c2cn3nc4c(nc3n2)CCCC4)cc1	27	14	?	?	0%
Cc1ccc(-c2csc(N3CCC[C@@H]3C(=O)NCCn3c(C(F)(F)F)nc4ccccc43)n2)cc1	10	-1	-32%	-14%	2%
CN1CCCN(C(=O)c2c(F)cccc2Cl)CC1	-2	2	·	·	0%
Cc1ccc(-c2csc(N3CCN(c4cc5c(cc4Cl)nc(-c4ccncc4)n5CCN4CCCCC4)CC3)n2)cc1	·	-13	8.9µM*	-25%	1%
CCCCC(=O)NC(=S)NNS(=O)(=O)c1ccccc1	-2	-3	13µM*	20µM*	-23%
O=C(Nc1nnc(-c2ccccc2Cl)o1)c1nc2ccccc2s1	-7	-1	1.1µM*	?	0%
O=C(C1CCCN1S(=O)(=O)c1ccc(Cl)cc1)N1CCN(c2ccccc2)CC1 (stereo unspecified)	-21	8	·	·	·
COc1cc(/C=N\NC(=O)c2ccc(-c3ccccc3)cc2)cc(OC)c1O	-12	-11	?	?	-8%
O=C(CC1C(=O)NCCN1Cc1ccccc1)NCCCOc1cccnc1 (stereo unspecified)	10	-20	20%	2%	1%
COc1ccc(C(=O)N/N=C/c2ccc(N3CCOCC3)s2)cc1OC	-20	-11	·	·	·
Cn1c(=O)c(-c2cccs2)nc2cnc(N3CCNCC3)nc21	·	·	-27%	0%	·
SMILES	CtBP-E1A inh	Six1-Eya2 blk	RORg inh	VP16 counter	PKM2 act
COC(=O)C(CC(=O)c1ccc(Br)cc1)n1ccnc1 (stereo unspecified)	·	·	0.63µM*	1µM*	?
CCOC(=O)C1=CCN(S(C)(=O)=O)C1c1ccc(C)cc1 (stereo unspecified)	2	-3	·	·	·
C(=NNc1ccc2ccccc2n1)c1ccccn1	-69*	-69*	·	·	·
CC(=O)c1cc(C)oc1C	·	·	-1%	0%	·
COc1ccccc1N(CC(=O)N/N=C/c1c(O)ccc2ccccc12)S(C)(=O)=O	?	-71*	13µM*	?	7%
C/C(=N\NC(=O)C1CC1)c1ccccc1O	-3	-22	1µM*	6.3µM*	6%
